For 40 molecules, growth inhibition results are on record in PubChem BioAssay (NCI).

Compounds without any hit were thinned out: in the full panel of roughly 79,000, 15% have a hit. Active and inactive are the calls of the source. Rule as the data show it: active = growth inhibition above about 70%; inactive = the rest.

A short description of the experiment: NCI Yeast Anticancer Drug Screen. Data for the bub3 strain (AID 167). The settings on record: S. cerevisiae bub3 mutant strain, at 50.0 µM, hits give high values. An outline of the steps:
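Mutant yeast screening strain plus compound; vehicle-treated cultures serve as the 0% inhibition reference.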
Take `Cn1c(=O)c(N=Nc2c(=O)n(C)c(=O)n3c2[nH]c2ccccc23)c2[nH]c3ccccc3n2c1=O`: the growth inhibition is -10.7% (inactive).

Regarding `CCCCC(CC)CN(CC(CC)CCCC)C(=O)C(C)OC(=O)C(CC)CCCC` (stereo not given), the growth inhibition was 14.8% (inactive).

On to `CC1CN(CCO)C(C)(C)C1` (stereo not given), for which the growth inhibition was -9.2% (inactive).

`CC1NCCC(CC(=O)O)C1CC(=O)O` (stereo not given): the growth inhibition is -26.8% (inactive).

With `CCOC(=O)C(Cc1ccccc1)NC(=O)c1[nH]cnc1/N=N/N(C)C` (stereo not given), the growth inhibition was 2.8% (inactive).

Consider `CCN(CC)CCOC(C)=O`, for which the growth inhibition is -11.1% (inactive).

Consider `Cc1ccc(S(=O)(=O)OCC2=C(COS(=O)(=O)c3ccc(C)cc3)C3c4ccccc4C2c2ccccc23)cc1`, for which the growth inhibition is -1.35% (inactive).

On to `CC1=C(C(=O)NCc2ccccc2)C(c2ccc([N+](=O)[O-])cc2)C(C(=O)NCc2ccccc2)=C(C)N1`, for which the growth inhibition was -4.8% (inactive).

Regarding `O=C(OCCOc1ccc(Cl)cc1Cl)c1ccccc1O`, the growth inhibition is 11.6% (inactive).

Turning to `Clc1ccccc1C=Nc1ccccc1`, the growth inhibition is 24.7% (inactive).

`COc1ccc(/C(C)=N/NC(=O)CC(=O)N(C(=O)c2ccccc2)c2ccc(C)cc2)cc1`: the growth inhibition was -27.2% (inactive).

In the case of `Cc1nc(N)[nH]c(=O)c1CCCNc1ccc(CCCCCCC2(CCl)OCCO2)cc1`, the growth inhibition is 17.4% (inactive).

Consider `COC(=O)CC1C(OC)OC23CCC1C2(C)CCC1C3CCC2CC(OC(C)=O)CCC21C` (stereo not given), for which the growth inhibition was -1.7% (inactive).

In the case of `O=C(CC(C(=O)c1cccs1)c1cccs1)c1ccsc1` (stereo not given), the growth inhibition was 2.9% (inactive).

Consider `N#CCCCNc1ccccc1`, for which the growth inhibition is -8.6% (inactive).

For the molecule `CCCC(C)C(=O)OC1CCCCC1C` (stereo not given), the growth inhibition is 8.1% (inactive).

As to `O=C(Nc1ccccc1[N+](=O)[O-])Oc1ccc(-c2ccccc2)cc1`, the growth inhibition was 46.4% (inactive).

Consider `CCCCCCCCCCCC(=O)CCCCCCCCCCC`, for which the growth inhibition is -4.15% (inactive).

`C=CC(=O)OCC(C)(C)COC(=O)C=C`: the growth inhibition is 19.8% (inactive).

Consider `Nc1nnnn1C1CCCCC1`, for which the growth inhibition was -11.3% (inactive).

On to `Cc1c(C)c(C(=O)O)c(C)c(C)c1C(=O)O`, for which the growth inhibition is 24.4% (inactive).

On to `NC(N)=NC(N)=NCc1ccccc1`, for which the growth inhibition was 1.85% (inactive).

In the case of `Nc1nnc(-c2ccccc2)s1`, the growth inhibition is 5.85% (inactive).

Consider `CCN(CC)CCOC(=O)Cc1ccccc1`, for which the growth inhibition was 6.5% (inactive).

As for `C[n+]1ccc(/C=C/c2ccc(O)c3ncccc23)c2cccc(O)c21`, the growth inhibition is 5.4% (inactive).

Take `Cn1c([N+](=O)[O-])cnc1COc1ccc(NC(=O)CN2CCOCC2)cc1`: the growth inhibition was 10.3% (inactive).

Regarding `CCC(=O)CC(=O)C(=O)OC`, the growth inhibition is 3.5% (inactive).

Consider `Nc1ccccc1SC1CC(=O)N(c2ccc(Br)cc2)C1=O` (stereo not given), for which the growth inhibition is 26.6% (inactive).

Turning to `CCN(CC)c1nc2ccccc2o1`, the growth inhibition was -19.9% (inactive).

With `CC(C(=O)O)N(CCC#N)CCC#N` (stereo not given), the growth inhibition was 2.35% (inactive).

For `COC(=O)CCNC(=O)c1ccccc1`, the growth inhibition is 1.2% (inactive).

As for `COc1cc(C=O)c(-c2cc(OC)c(OC)cc2C=O)cc1OC`, the growth inhibition is -12.4% (inactive).

As for `CN(C)c1c(F)c(F)c(N=Nc2ccccc2)c(F)c1F`, the growth inhibition was 16.8% (inactive).

For `Nc1nc2c(c(-c3nc(N)nc4c3CCC4)n1)CCC2`, the growth inhibition is -1.75% (inactive).

Turning to `CC1=C(C(=O)CC(=O)C(=O)Nc2cccc(Cl)c2C)Sc2ccccc2N1`, the growth inhibition is -13.6% (inactive).

`CC(=O)Nc1ccc(F)cc1`: the growth inhibition was -19.5% (inactive).

As for `O=C(O)C1CCC1C(=O)O` (stereo not given), the growth inhibition was 10.2% (inactive).

For `CC(C)CC(O)C(CC(=O)Nc1ccccc1)S(=O)(=O)c1ccccc1` (stereo not given), the growth inhibition is -15.1% (inactive).

Take `Oc1cc(N2CCCC2)ccc1/C=N/N1C(=S)N(c2ccccc2)C(=Nc2ccccc2)C1=Nc1ccccc1`: the growth inhibition was -30.6% (inactive).

As to `CN1CCCN(C)CCCN(C)CCCN(C)CCC1`, the growth inhibition is -24.6% (inactive).
